# Reference: paper PMC7862700, “An all-to-all approach to the identification of sequence-specific readers for epigenetic DNA modifications on cytosine”
# Assays:
# Assay in all cases: DAPPL (digital affinity profiling via proximity ligation, sequencing); 10 mM Tris-HCl pH 7.5, 50 mM NaCl, 1 mM DTT, 4% glycerol, room temperature, 30 min; GST-TFs on glutathione beads, 16-mer random dsDNA library, 0.1% formaldehyde crosslink after washing; high values mean tight binding
# [1] = target: T1, FLI1 (Homo sapiens, UniProt Q01543 1-452); details: protein: recombinant; tags: N-terminal GST; dsDNA, one strand shown
# T1 sequence: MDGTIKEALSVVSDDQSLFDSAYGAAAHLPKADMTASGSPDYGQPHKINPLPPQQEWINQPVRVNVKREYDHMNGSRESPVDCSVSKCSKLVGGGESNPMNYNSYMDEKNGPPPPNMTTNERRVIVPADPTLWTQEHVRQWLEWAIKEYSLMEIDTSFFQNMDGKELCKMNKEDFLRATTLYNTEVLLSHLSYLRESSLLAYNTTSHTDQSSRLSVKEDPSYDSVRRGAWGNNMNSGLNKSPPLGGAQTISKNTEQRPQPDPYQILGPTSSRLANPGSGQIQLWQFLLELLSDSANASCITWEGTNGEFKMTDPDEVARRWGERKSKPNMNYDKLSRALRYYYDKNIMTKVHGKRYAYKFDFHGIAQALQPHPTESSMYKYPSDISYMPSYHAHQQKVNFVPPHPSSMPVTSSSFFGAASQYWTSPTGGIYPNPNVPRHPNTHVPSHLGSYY
# Summary of the method: (§1)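 In yeast, human transcription factors were expressed with a GST fusion, then pulled down on glutathione beads and given DNA barcodes. Pooled with a tag-only sample, they were exposed to 200 nmole of a 16-mer random double-stranded DNA library (Tris/NaCl/DTT/glycerol buffer, room temperature, 30 min), washed, crosslinked with 0.1% formaldehyde, proximity-ligated using BsaI/T4 ligase for 1 h at 37 °C, PCR-amplified and read on an Illumina NextSeq500. Each hexamer's frequency of reads for a factor, divided by the matching frequency for the tag-only sample, gives the binding signal.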
# [2] = target: T2, ELK1 (Homo sapiens, UniProt P19419 1-428); details: protein: recombinant; tags: N-terminal GST; dsDNA, one strand shown
# T2 sequence: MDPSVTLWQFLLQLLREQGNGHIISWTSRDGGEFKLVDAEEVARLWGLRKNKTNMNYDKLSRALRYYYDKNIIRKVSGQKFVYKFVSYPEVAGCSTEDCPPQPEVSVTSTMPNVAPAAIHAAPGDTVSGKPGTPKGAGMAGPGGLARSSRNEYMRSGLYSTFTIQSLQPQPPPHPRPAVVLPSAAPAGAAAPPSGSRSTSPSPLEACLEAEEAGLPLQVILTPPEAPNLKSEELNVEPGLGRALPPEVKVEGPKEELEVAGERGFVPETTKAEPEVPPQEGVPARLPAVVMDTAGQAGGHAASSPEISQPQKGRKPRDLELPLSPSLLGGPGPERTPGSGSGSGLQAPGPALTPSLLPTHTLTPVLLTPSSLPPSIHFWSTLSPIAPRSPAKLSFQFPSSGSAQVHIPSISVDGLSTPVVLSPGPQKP
# Summary of the method: as §1
# [3] = target: T3, GABPA (Homo sapiens, UniProt Q06546 1-454); details: protein: recombinant; tags: N-terminal GST; dsDNA, one strand shown
# T3 sequence: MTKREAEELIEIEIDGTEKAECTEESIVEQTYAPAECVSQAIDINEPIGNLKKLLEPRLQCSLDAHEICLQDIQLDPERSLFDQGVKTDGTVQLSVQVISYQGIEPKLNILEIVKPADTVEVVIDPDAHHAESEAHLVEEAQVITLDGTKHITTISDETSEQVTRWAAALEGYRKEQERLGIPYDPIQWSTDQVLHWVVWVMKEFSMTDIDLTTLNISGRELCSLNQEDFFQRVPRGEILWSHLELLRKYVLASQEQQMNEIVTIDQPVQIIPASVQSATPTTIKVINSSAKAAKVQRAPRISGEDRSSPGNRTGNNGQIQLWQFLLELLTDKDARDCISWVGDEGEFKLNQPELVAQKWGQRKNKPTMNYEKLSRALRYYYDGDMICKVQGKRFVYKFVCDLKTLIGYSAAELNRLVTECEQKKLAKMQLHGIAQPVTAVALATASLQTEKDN
# Summary of the method: as §1
# [4] = target: T4, ERG (Homo sapiens, UniProt P11308 1-479); details: protein: recombinant; tags: N-terminal GST; dsDNA, one strand shown
# T4 sequence: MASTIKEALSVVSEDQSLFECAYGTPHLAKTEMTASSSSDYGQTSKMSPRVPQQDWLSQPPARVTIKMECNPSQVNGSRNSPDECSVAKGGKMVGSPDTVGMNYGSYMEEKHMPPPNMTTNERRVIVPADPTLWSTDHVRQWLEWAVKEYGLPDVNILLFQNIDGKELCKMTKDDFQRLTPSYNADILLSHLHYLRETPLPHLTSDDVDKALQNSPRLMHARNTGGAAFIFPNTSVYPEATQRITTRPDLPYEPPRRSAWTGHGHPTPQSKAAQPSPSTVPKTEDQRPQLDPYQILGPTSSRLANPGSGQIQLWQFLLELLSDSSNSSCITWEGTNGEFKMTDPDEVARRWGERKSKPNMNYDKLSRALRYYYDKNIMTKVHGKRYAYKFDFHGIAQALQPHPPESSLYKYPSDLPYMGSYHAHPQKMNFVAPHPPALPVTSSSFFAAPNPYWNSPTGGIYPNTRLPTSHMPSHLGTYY
# Summary of the method: as §1
# [5] = target: ELF1 (Homo sapiens, UniProt P32519 1-619); details: protein: recombinant; tags: N-terminal GST; dsDNA, one strand shown
# Summary of the method: as §1
# [6] = target: T5, EHF (Homo sapiens, UniProt Q9NZC4 1-300); details: protein: recombinant; tags: N-terminal GST; dsDNA, one strand shown
# T5 sequence: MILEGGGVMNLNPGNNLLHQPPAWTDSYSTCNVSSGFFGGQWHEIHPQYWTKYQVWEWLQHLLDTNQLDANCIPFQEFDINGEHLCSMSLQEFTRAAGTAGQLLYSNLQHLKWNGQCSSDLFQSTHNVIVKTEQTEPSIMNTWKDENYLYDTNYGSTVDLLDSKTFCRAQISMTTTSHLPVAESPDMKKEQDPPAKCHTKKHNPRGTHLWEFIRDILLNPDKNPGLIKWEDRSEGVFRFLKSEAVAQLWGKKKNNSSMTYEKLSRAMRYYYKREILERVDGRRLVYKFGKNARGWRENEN
# Summary of the method: as §1
# [7] = target: SPI1 (Homo sapiens, UniProt P17947 1-270); details: protein: recombinant; tags: N-terminal GST; dsDNA, one strand shown
# Summary of the method: as §1
# [8] = target: SPIB (Homo sapiens, UniProt Q01892 1-262); details: protein: recombinant; tags: N-terminal GST; dsDNA, one strand shown
# Summary of the method: as §1
# [9] = target: T6, ELK3 (Homo sapiens, UniProt P41970 1-407); details: protein: recombinant; tags: N-terminal GST; dsDNA, one strand shown
# T6 sequence: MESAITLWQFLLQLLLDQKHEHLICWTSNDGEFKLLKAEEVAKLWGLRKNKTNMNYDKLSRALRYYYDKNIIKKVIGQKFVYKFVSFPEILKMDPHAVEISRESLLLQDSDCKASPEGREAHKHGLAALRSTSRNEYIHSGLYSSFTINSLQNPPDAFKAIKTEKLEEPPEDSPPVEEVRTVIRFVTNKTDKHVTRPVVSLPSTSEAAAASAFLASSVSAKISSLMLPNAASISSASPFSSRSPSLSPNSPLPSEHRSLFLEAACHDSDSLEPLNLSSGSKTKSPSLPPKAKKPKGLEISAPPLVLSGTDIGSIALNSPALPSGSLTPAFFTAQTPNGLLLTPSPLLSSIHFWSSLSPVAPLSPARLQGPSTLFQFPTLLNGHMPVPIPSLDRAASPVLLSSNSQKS
# Summary of the method: as §1
# [10] = target: T7, FEV (Homo sapiens, UniProt Q99581 1-238); details: protein: recombinant; tags: N-terminal GST; dsDNA, one strand shown
# T7 sequence: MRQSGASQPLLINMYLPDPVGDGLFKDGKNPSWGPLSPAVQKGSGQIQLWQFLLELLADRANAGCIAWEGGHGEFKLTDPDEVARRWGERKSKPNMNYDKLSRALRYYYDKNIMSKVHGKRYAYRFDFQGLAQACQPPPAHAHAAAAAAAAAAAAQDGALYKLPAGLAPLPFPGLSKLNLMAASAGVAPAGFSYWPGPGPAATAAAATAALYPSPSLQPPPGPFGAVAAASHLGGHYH
# Summary of the method: as §1
# [11] = target: ETV5 (Homo sapiens, UniProt P41161 1-510); details: protein: recombinant; tags: N-terminal GST; dsDNA, one strand shown
# Summary of the method: as §1
# [12] = target: HSF1 (Homo sapiens, UniProt Q00613 1-529); details: protein: recombinant; tags: N-terminal GST; chain copies: 3; dsDNA, one strand shown
# Summary of the method: as §1
# [13] = target: T8, SPIC (Homo sapiens, UniProt Q8N5J4 1-248); details: protein: recombinant; tags: N-terminal GST; dsDNA, one strand shown
# T8 sequence: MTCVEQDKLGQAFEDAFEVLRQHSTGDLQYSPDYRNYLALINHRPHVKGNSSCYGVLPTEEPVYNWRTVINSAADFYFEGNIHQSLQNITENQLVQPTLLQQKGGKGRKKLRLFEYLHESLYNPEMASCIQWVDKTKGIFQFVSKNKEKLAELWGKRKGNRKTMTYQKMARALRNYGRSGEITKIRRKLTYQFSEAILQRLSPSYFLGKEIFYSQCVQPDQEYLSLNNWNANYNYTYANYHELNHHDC
# Summary of the method: as §1
# [14] = target: ELF4 (Homo sapiens, UniProt Q99607 1-663); details: protein: recombinant; tags: N-terminal GST; dsDNA, one strand shown
# Summary of the method: as §1
# [15] = target: T9, ELK4 (Homo sapiens, UniProt P28324-2 1-405); details: protein: recombinant; tags: N-terminal GST; dsDNA, one strand shown
# T9 sequence: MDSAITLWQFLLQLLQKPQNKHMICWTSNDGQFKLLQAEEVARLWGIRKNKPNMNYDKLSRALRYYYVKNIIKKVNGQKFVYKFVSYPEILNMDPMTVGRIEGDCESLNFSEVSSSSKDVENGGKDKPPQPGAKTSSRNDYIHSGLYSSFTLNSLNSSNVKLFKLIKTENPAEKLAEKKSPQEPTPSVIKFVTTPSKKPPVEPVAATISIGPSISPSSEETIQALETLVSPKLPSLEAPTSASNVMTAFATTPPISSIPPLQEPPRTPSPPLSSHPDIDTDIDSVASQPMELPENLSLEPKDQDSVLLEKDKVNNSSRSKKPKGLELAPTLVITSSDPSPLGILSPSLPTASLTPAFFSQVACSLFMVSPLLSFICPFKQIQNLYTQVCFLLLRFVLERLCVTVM
# Summary of the method: as §1
# [16] = target: T10, ETV2 (Homo sapiens, UniProt O00321 1-342); details: protein: recombinant; tags: N-terminal GST; dsDNA, one strand shown
# T10 sequence: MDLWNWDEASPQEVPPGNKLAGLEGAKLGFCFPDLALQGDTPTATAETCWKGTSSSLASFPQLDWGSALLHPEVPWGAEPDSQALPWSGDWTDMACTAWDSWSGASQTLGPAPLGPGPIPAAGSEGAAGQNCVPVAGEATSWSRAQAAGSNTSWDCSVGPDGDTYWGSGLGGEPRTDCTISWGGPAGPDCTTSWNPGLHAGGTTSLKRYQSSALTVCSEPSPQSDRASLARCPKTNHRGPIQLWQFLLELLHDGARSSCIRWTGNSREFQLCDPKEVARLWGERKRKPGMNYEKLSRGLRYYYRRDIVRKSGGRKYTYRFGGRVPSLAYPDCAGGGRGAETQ
# Summary of the method: as §1
# [17] = target: T11, ELF3 (Homo sapiens, UniProt P78545 1-371); details: protein: recombinant; tags: N-terminal GST; dsDNA, one strand shown
# T11 sequence: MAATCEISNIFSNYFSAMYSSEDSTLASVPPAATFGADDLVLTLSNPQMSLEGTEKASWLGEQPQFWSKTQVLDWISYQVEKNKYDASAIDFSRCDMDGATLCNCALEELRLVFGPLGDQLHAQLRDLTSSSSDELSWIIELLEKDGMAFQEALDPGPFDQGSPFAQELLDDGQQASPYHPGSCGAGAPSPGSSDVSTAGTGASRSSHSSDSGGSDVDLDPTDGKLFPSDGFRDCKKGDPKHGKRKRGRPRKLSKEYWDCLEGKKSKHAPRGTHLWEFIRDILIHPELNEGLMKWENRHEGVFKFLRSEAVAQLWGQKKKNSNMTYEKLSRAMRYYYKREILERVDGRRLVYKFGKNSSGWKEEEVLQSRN
# Summary of the method: as §1
# [18] = target: CRX (Homo sapiens, UniProt O43186 1-299); details: protein: recombinant; tags: N-terminal GST; dsDNA, one strand shown
# Summary of the method: as §1
# [19] = target: ETV1 (Homo sapiens, UniProt P50549 1-477); details: protein: recombinant; tags: N-terminal GST; dsDNA, one strand shown
# Summary of the method: as §1
# Sequence of ETV5 (P41161 whole entry): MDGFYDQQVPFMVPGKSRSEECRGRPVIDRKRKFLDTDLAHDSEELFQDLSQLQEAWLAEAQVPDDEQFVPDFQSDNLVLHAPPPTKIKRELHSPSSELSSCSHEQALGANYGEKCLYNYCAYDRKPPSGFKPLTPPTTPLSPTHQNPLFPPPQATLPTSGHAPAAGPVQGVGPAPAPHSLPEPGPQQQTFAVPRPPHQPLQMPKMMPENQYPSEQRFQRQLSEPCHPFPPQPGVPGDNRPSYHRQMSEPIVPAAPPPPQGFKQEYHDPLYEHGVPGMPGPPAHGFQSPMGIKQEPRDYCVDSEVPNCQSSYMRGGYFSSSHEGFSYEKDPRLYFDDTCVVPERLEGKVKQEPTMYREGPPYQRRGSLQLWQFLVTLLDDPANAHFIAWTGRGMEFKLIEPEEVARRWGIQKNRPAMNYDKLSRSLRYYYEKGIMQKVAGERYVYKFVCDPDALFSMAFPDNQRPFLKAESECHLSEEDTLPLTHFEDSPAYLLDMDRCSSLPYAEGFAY
# Sequence of ETV1 (P50549 whole entry): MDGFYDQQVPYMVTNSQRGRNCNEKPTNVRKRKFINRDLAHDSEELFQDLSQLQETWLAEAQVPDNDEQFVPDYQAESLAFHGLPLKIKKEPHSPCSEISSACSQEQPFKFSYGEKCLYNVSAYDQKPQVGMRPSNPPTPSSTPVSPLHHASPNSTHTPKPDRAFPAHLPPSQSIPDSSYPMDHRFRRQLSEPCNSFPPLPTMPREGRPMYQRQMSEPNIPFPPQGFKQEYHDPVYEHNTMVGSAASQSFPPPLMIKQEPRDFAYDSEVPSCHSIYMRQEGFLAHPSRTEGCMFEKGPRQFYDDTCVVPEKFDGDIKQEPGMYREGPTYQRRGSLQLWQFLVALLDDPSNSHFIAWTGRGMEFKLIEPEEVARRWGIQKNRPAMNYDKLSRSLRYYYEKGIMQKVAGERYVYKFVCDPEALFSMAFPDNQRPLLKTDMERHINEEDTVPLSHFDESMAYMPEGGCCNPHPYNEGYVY
# Sequence of ELF4 (Q99607 whole entry): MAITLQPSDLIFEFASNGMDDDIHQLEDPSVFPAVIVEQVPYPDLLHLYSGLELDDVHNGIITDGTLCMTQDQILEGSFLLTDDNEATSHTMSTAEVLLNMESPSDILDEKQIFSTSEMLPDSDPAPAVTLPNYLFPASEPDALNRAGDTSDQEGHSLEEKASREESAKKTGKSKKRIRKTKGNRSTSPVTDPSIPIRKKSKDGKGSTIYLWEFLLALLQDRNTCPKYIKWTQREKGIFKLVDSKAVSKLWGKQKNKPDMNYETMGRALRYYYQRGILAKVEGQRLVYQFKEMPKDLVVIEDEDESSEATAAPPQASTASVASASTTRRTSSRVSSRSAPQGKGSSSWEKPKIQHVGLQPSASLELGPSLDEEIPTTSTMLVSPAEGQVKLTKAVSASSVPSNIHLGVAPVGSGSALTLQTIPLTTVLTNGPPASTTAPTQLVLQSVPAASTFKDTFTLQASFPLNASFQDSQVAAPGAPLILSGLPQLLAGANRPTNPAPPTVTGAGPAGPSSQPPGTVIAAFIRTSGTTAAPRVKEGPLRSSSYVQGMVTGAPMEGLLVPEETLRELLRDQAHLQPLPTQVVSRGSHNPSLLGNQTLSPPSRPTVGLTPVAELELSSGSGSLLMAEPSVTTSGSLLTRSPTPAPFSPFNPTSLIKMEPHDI
# Sequence of SPIB (Q01892 whole entry): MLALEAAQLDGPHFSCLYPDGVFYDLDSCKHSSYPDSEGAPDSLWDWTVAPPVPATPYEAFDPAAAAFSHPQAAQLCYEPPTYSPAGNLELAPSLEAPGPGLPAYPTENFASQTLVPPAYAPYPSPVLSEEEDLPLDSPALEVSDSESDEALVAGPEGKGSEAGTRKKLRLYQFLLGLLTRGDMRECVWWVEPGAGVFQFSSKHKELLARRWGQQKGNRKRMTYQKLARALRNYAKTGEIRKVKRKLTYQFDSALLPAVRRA
# Sequence of ELF1 (P32519 whole entry): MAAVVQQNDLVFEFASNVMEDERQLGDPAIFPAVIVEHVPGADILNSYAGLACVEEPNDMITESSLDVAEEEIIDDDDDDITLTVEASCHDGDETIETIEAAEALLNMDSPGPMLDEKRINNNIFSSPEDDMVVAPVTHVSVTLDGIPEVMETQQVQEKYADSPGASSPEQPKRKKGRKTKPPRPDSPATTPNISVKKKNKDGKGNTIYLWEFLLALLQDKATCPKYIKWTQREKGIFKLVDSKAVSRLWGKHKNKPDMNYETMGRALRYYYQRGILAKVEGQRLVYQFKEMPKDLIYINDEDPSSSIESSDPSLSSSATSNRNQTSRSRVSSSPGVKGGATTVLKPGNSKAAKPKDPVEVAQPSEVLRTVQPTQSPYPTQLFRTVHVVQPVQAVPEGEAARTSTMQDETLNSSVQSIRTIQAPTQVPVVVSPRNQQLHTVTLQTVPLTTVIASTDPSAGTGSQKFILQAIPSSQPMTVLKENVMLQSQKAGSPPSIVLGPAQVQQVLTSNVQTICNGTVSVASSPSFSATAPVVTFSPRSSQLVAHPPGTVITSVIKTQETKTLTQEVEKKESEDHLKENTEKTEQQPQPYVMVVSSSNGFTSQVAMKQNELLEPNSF
# Sequence of CRX (O43186 whole entry): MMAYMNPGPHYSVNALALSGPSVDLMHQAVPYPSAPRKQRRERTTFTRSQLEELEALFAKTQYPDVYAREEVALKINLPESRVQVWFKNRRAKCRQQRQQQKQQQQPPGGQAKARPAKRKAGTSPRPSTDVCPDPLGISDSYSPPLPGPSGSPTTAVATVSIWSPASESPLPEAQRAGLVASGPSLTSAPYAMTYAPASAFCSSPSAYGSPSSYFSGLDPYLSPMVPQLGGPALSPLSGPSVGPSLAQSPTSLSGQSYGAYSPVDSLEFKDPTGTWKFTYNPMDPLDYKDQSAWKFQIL
# Sequence of HSF1 (Q00613 whole entry): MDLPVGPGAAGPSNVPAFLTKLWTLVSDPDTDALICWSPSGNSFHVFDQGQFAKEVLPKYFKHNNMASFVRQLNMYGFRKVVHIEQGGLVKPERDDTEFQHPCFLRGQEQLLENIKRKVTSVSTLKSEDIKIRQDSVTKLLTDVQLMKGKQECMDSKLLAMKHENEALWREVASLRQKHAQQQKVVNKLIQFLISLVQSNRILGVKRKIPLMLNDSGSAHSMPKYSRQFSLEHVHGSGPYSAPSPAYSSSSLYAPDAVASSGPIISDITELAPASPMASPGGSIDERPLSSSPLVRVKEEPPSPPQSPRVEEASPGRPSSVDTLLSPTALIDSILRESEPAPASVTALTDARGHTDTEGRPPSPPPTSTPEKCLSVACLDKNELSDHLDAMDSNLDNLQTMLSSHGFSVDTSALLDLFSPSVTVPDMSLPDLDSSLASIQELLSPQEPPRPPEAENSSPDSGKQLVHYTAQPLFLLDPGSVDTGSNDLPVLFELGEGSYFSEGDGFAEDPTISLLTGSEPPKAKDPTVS
sequence,measurement,setting,value
AATAAT,binding signal,[1],"1.23 fold enrichment (6-mer frequency, TF over GST control)"
same,binding signal,[2],"1.24 fold enrichment (6-mer frequency, TF over GST control)"
same,binding signal,[3],"1.31 fold enrichment (6-mer frequency, TF over GST control)"
same,binding signal,[4],"1.33 fold enrichment (6-mer frequency, TF over GST control)"
same,binding signal,[5],"1.28 fold enrichment (6-mer frequency, TF over GST control)"
same,binding signal,[6],"1.36 fold enrichment (6-mer frequency, TF over GST control)"
same,binding signal,[7],"1.24 fold enrichment (6-mer frequency, TF over GST control)"
same,binding signal,[8],"1.32 fold enrichment (6-mer frequency, TF over GST control)"
same,binding signal,[9],"1.39 fold enrichment (6-mer frequency, TF over GST control)"
same,binding signal,[10],"1.28 fold enrichment (6-mer frequency, TF over GST control)"
same,binding signal,[11],"1.35 fold enrichment (6-mer frequency, TF over GST control)"
same,binding signal,[12],"1.93 fold enrichment (6-mer frequency, TF over GST control)"
same,binding signal,[13],"1.31 fold enrichment (6-mer frequency, TF over GST control)"
same,binding signal,[14],"1.24 fold enrichment (6-mer frequency, TF over GST control)"
same,binding signal,[15],"1.22 fold enrichment (6-mer frequency, TF over GST control)"
same,binding signal,[16],"1.34 fold enrichment (6-mer frequency, TF over GST control)"
same,binding signal,[17],"1.42 fold enrichment (6-mer frequency, TF over GST control)"
same,binding signal,[18],"2.41 fold enrichment (6-mer frequency, TF over GST control)"
same,binding signal,[19],"1.24 fold enrichment (6-mer frequency, TF over GST control)"
